Assay results reported in PubChem BioAssay AID504942 (Broad Institute, 2011).
Results with a measured potency or affinity are listed apart. The source made the active and inactive calls. No rule for the calls is given here.

Assay: HeLa cell cytotoxicity, dose response, cytotoxicity control, 48 h, plate reader, cherry-picks (AID 504942)
Settings: series mostly up to 38 µM

For `N#CC1C(C#N)C2CCC1C1C2N1c1ccccc1` (stereo unspecified), which outcome is on record?
The outcome was “inactive”.
